Results filed as inconclusive are left out. Activity calls are given as the source filed them. The call rests on the fitted dose curve; in most records, active means well fitted cell-killing curve with a large enough effect; inconclusive means small, poorly fitted or top-dose-only effect, or effect the other way; inactive means no such curve, though single readings can be large or run the other way.
On the % scale 0 is the no-effect control and ±100 the full control effect; potency means the concentration at half of the fitted maximal effect.

The subject of this assay is HeLa. The experiment in a line: Confirmatory qHTS for gynecologic anti-cancer compounds from libraries of approved drugs and bioactive compounds. Further: nearly all actives have a fitted effect of over 55% in size. As to conditions: gynecologic cancer cell panel viability, ATPlite luminescence, 48 h; series mostly up to 57.6 µM; activity change, negative = viability loss: at the top concentration. A digest of the protocol: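 Viability is measured as ATP-dependent luciferase light using ATPlite, read 15 min after reagent addition at room temperature. Compounds, in DMSO, span 57.5 uM down to 0.977 nM over 11 threefold steps for 48 h.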
Take `Cn1c(=O)c(-c2c(Cl)cccc2Cl)cc2cnc(Nc3cccc(C(=O)O)c3)nc21`: the Potency is 2430 nM (active).
As to `O=C1Cc2cc(CCN3CCN(c4nsc5ccccc45)CC3)c(Cl)cc2N1`, the “activity change, negative = viability loss” value was -11% (inactive).
On to `COc1cc(Nc2ncc3c(n2)-c2ccc(Cl)cc2C(c2c(F)cccc2OC)=NC3)ccc1C(=O)O`, for which the Potency is 685 nM (active).

These data come from PubChem BioAssay AID1345085 (National Center for Advancing Translational Sciences (NCATS), 2018).
